From PubChem BioAssay (NCI)
The panel holds about 83,000 compounds, 20% with a hit somewhere; the sample as a whole holds those more often.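 Growth was measured after 48 h exposure to one concentration of compound in 96-well plates. Values under 10 count as active.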 Values without a mark were called inactive. Activity calls are given as the source filed them.

The compounds below were run on TK-10 renal (assay: NCI-60 one-dose screen, 48 h (100 = growth as untreated, 0 = no growth, -100 = all killed)). Conditions: 10 µM unless noted.
Description: Growth inhibition of the TK-10 human tumor cell line is measured as a screen for anti-cancer activity. Cells are grown in 96 well plates and exposed to the test compound for 48 hours. Compounds are tested at a single concentration, which is 10^-5 M for most compounds. The reported endpoint is percent growth (GI% or GIPRCNT), where numbers from 0 - 100% represent growth inhibition, and numbers from -100% - 0 represent cell death. For example, a value of 40 represents 60% growth inhibition. A value of 0 means no net growth occurred over the course of the experiment. A value of -40 indicates 40% of cells at the beginning of the experiment died by the end of the experiment. A value of -100 means all cells are dead at the end of the experiment.
NCI-60 Human Tumor Cell Lines Screen was performed using the standard one-dose NCI protocol, which is described in more detail at https://dtp.cancer.gov/discovery_development/nci-60/default.htm.
Compounds with GIPRCNT values below 10 were considered active. Activity score was based on GIPRCNT using the following formula: […]
Score is 0 for GIPRCNT values of 100 or above, 50 for GIPRCNT values of 0, and 100 for GIPRCNT values of -100.

SMILES	growth
COc1cc2oc(-c3cccc(C(=O)Nc4ccc(Br)cc4)c3)cc(=O)c2c(OC)c1OC	62.5%
Oc1ccc(C(c2ccc(O)cc2)c2ccc(Br)cn2)cc1	4.53% (active)
N#C/C(=C\c1ccccn1)c1nc2cc(Cl)ccc2s1	119%
COc1cc2c(=O)n(CCN(C)C)c3c4cc5c(cc4ccc3c2cc1OC)OCO5	-76.2% (active)
O=C(CCN1CCCC1)Nc1ccc2c(NCc3ccccc3)c3ccccc3nc2c1	1.15% (active)
CC1(C)NCCC[C@]2(C)[C@H]3CC[C@@H]4[C@H]5[C@H](C(=O)/C=C/c6ccco6)CC[C@]5(CO)CC[C@@]4(C)[C@]3(C)CC[C@@H]12	9.01% (active)
O=C(Nc1ccc(NC(=O)c2cc(=O)[nH]c3ccccc23)cc1)Nc1cccc(Cl)c1	90.2%
CC(C)N1C(=O)/C(=C2\SC(=S)N(C(C)C)C2=O)SC1=S	88.2%
Cc1nc2ccc(Cl)cn2c1-c1nnc(SCc2ccc([N+](=O)[O-])cc2)o1	91.3%
O=C(c1nc2ccccc2[nH]1)C1C(c2ccc(Br)cc2)C2CC3CCCC[C@H]3N2[C@@]12C(=O)Nc1cc(Cl)ccc12 (stereo not given in full)	40.7%
COc1ccc(-c2nc(S(=O)(=O)c3ccccc3)c(S(=O)CC(=O)N3CCC(C)CC3)o2)cc1 (stereo not given)	33.1%
O=S(=O)(Nc1ccc(-n2cnc3cc(-c4ccc(O)cc4)ccc32)cc1)c1ccccc1	113%
[O-][n+]1c(Cl)cc(Cl)c2ccccc21	125%
COC(=O)C(OC(C)=O)C(OC(C)=O)c1ccc(OC)c(OC)c1 (stereo not given)	115%
COc1cccc(/C=N/NC(=O)c2cnn3c2NC(c2ccccc2)C3)c1Oc1ccccc1 (stereo not given)	94.3%
O=C1Nc2ccccc2/C1=C\c1c(-c2ccc(F)cc2)nc2ccccn12	109%
Cc1cc(C(=O)/C=C/c2ccc[nH]2)ccc1-n1ccc(C(F)(F)F)n1	95.6%
CCCCOc1ccc(/C=N/Nc2cc(C)nc3ccc(Br)cc23)cc1	76.2%
O=C(/C(=C/c1ccc([N+](=O)[O-])cc1)SCc1ccc(F)cc1)c1ccc(F)cc1	79.4%
COc1ccc(C(=O)Cn2c(C(=O)c3ccccc3)nc3ccccc32)cc1	59.6%

SMILES	growth
Cc1c(C(=O)NCCC(=O)NO)sc2ncnc(Nc3ccc(F)c(Cl)c3)c12	107%
CC(C)(C)c1cc(C=O)cc(C(C)(C)C)c1O	93.2%
COc1ccc(C(=O)c2cc(C)c(OC)c(C)c2)c(OC)c1N(C(=O)CCl)C(=O)CCl	52.5%
CCCCCCNC(=O)Oc1ccc(/C(=C(\C)c2ccccc2)c2ccc(OCCN3CCCCC3)cc2)cc1	83.3%
Cc1ccc(-n2cc(-c3ccccc3)c3c2N=NN2CCN=C32)cc1	141%
COc1ccc2c(c1)oc1c(C)c3c(c(C)c12)C(=O)N(CCN1CCOCC1)C3=O	115%
COc1ccc2nc(-c3ccc(-c4noc(-c5cc(OC)c(OC)c(OC)c5)n4)cc3)[nH]c2c1	102%
CCCOC(=O)N[C@H]1CCc2c(Cl)c(OC)c(OC)c(OC)c2-c2ccc(SC)c(=O)cc21	49.3%
O=C(c1ccccc1)N1N=C(c2ccc(-n3ccc(C(F)(F)F)n3)c(F)c2)CC1c1ccc[nH]1 (stereo not given)	99.2%
CCCCCCOc1ccc(/C=N/Nc2cc(C)nc3ccc(Cl)cc23)cc1	-51.4% (active)
c1ccc2c(-c3nccs3)c[nH]c2c1	84.4%
NC1=NN=C(N)C1=Cc1cc2ccccc2n2nnnc12	114%
O=C(O)c1ccc(-c2nn(-c3ccc(C(F)(F)F)cc3)cc2CNc2ccc(Oc3ccccc3)cc2)cc1	98.3%
COc1ccc(C(=O)c2nc3ccccc3n2CC(=O)c2ccc(F)cc2)cc1	84.2%
Nc1c(C(=O)Nc2cccc3cnccc23)sc2nc3c(cc12)CN(Cc1ccccc1)CC3	140%
Cc1ccc(-n2c3c(c(-c4ccccc4)c2-c2ccccc2)C2=NCCN2C=N3)cc1	144%
N#Cc1c(-c2cccc([N+](=O)[O-])c2)nc(SCC(=O)c2ccc(Cl)cc2)[nH]c1=O	102%
O=C(CCN1CCCC1)Nc1ccc2c(NCCCc3ccccc3)c3ccccc3nc2c1	5% (active)
CCCCCC(=O)Oc1ccc(/C(=C(/C)Cc2ccc(OC)cc2)c2ccc(OCCCN(C)C)cc2)cc1	100%
CN1CCN(C(=O)[C@]23CCC(C)(C)C[C@H]2C2=CC[C@@H]4[C@@]5(C)C/C(=C/c6ccncc6)C(=O)C(C)(C)[C@@H]5CC[C@@]4(C)[C@]2(C)CC3)CC1	77.1%
